Laboratory results from PubChem BioAssay AID1159580 (chemical genetic matrix, 2015).
Hit rate of the full screen: of about 5,500 compounds, about 2,000 (36%) were called active. Not shown: some 18% with an inconclusive outcome. The list shows a part of the results. Values without a mark were called inactive. Cut-off read from the data, not from the text of the source: active = normalized growth mostly below about 0.91 (no sharp cut-off); inconclusive = no clear call, values can overlap the other calls; inactive = mostly above about 0.92.

Assay: chemical genetic growth profiling, strain panel (AID 1159580);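 note: tested at 20 µM; growth read once vehicle control cultures reached saturation at 30 °C; 1 = growth at the plate median or of vehicle wells; lower values mean less growth of the strain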
Conditions: growth OD
[1] = S. cerevisiae deletion strains, locus YAL013W, strain DEP1, active compounds read low
[2] = S. cerevisiae deletion strains, locus YDR150W, strain NUM1, active compounds read low
[3] = S. cerevisiae deletion strains, locus YGR078C, strain PAC10, active compounds read low
[4] = S. cerevisiae deletion strains, locus YGR229C, strain SMI1, active compounds read low
[5] = S. cerevisiae deletion strains, locus YHR030C, strain SLT2, active compounds read low
[6] = S. cerevisiae deletion strains, locus YJL095W, strain BCK1, active compounds read low
[7] = S. cerevisiae deletion strains, locus YJR075W, strain HOC1, active compounds read low
[8] = S. cerevisiae deletion strains, locus YMR263W, strain SAP30, active compounds read low
[9] = S. cerevisiae deletion strains, locus YMR307W, strain GAS1, active compounds read low
[10] = S. cerevisiae deletion strains, locus YNL128W, strain TEP1, active compounds read low
[11] = S. cerevisiae deletion strains, locus YNL153C, strain GIM3, active compounds read low
[12] = S. cerevisiae deletion strains, locus YNL322C, strain KRE1, active compounds read low
[13] = S. cerevisiae deletion strains, locus YPL055C, strain LGE1, active compounds read low
[14] = S. cerevisiae deletion strains, locus YPL241C, strain CIN2, active compounds read low
[15] = S. cerevisiae deletion strains, locus YAL040C, strain CLN3, active compounds read low
[16] = S. cerevisiae deletion strains, locus YCL061C, strain MRC1 (second series), active compounds read low
[17] = S. cerevisiae deletion strains, locus YDR363W, strain ESC2, active compounds read low
[18] = S. cerevisiae deletion strains, locus YER002W, strain NOP16, active compounds read low
[19] = S. cerevisiae deletion strains, locus YHR079C, strain IRE1, active compounds read low
[20] = S. cerevisiae deletion strains, locus YJR066W, strain TOR1, active compounds read low
[21] = S. cerevisiae deletion strains, locus YLR113W, strain HOG1, active compounds read low
[22] = S. cerevisiae deletion strains, locus YNL175C, strain NOP13, active compounds read low
[23] = S. cerevisiae deletion strains, locus YNL183C, strain NPR1, active compounds read low
[24] = S. cerevisiae deletion strains, locus YNL197C, strain WHI3, active compounds read low
[25] = S. cerevisiae deletion strains, locus YNL224C, strain SQS1, active compounds read low
[26] = S. cerevisiae deletion strains, locus YOR083W, strain WHI5 (second series), active compounds read low
[27] = S. cerevisiae deletion strains, locus YOR231W, strain MKK1, active compounds read low
[28] = S. cerevisiae deletion strains, locus YPL256C, strain CLN2, active compounds read low

SMILES: CC(=O)c1c(O)c(C)c(O)c2c1oc1c(C(C)=O)c(O)c(C)c(O)c12
- normalized growth [1]: 1
- normalized growth (S. cerevisiae deletion strains, locus YBR021W, strain FUR4, active compounds read low): 0.991
- normalized growth (S. cerevisiae deletion strains, locus YBR229C, strain ROT2, active compounds read low): 0.981
- normalized growth (S. cerevisiae deletion strains, locus YCL029C, strain bik1, active compounds read low): 0.961
- normalized growth (S. cerevisiae deletion strains, locus YDL035C, strain GPR1, active compounds read low): 0.942
- normalized growth (S. cerevisiae deletion strains, locus YDL074C, strain BRE1, active compounds read low): 0.963
- normalized growth (S. cerevisiae deletion strains, locus YDL101C, strain DUN1, active compounds read low): 0.98
- normalized growth (S. cerevisiae deletion strains, locus YDL134C, strain PPH21, active compounds read low): 0.981
- normalized growth (S. cerevisiae deletion strains, locus YDL192W, strain arf1, active compounds read low): 0.934
- normalized growth (S. cerevisiae deletion strains, locus YDR101C, strain arx1, active compounds read low): 0.918 (active)
- normalized growth [2]: 0.988
- normalized growth (S. cerevisiae deletion strains, locus YDR162C, strain NBP2, active compounds read low): 0.979
- normalized growth (S. cerevisiae deletion strains, locus YDR318W, strain mcm21, active compounds read low): 0.934
- normalized growth (S. cerevisiae deletion strains, locus YDR388W, active compounds read low): 0.966
- normalized growth (S. cerevisiae deletion strains, locus YDR502C, strain sam2, active compounds read low): 0.91 (active)
- normalized growth (S. cerevisiae deletion strains, locus YEL061C, strain CIN8, active compounds read low): 0.98
- normalized growth (S. cerevisiae deletion strains, locus YER110C, active compounds read low): 0.976
- normalized growth (S. cerevisiae deletion strains, locus YER155C, strain BEM2, active compounds read low): 0.973
- normalized growth (S. cerevisiae deletion strains, locus YER167W, strain BCK2, active compounds read low): 0.963
- normalized growth (S. cerevisiae deletion strains, locus YGL078C, strain dbp3, active compounds read low): 0.987
- normalized growth (S. cerevisiae deletion strains, locus YGL086W, strain mad1, active compounds read low): 0.993
- normalized growth (S. cerevisiae deletion strains, locus YGL248W, strain PDE1, active compounds read low): 0.973
- normalized growth [3]: 0.943
- normalized growth (S. cerevisiae deletion strains, locus YGR135W, strain pre9, active compounds read low): 0.954
- normalized growth [4]: 0.901
- normalized growth (S. cerevisiae deletion strains, locus YGR252W, strain gcn5, active compounds read low): 0.906
- normalized growth [5]: 0.961
- normalized growth (S. cerevisiae deletion strains, locus YHR079C, strain IRE1 (second series), active compounds read low): 0.953
- normalized growth (S. cerevisiae deletion strains, locus YHR094C, strain hxt1, active compounds read low): 0.978
- normalized growth (S. cerevisiae deletion strains, locus YHR129C, strain ARP1, active compounds read low): 0.975
- normalized growth (S. cerevisiae deletion strains, locus YHR200W, strain rpn10, active compounds read low): 0.938
- normalized growth (S. cerevisiae deletion strains, locus YIL066C, strain RNR3, active compounds read low): 0.924
- normalized growth (S. cerevisiae deletion strains, locus YIL073C, strain SPO22, active compounds read low): 0.942
- normalized growth (S. cerevisiae deletion strains, locus YIL125W, strain kgd1, active compounds read low): 0.983
- normalized growth (S. cerevisiae deletion strains, locus YIR030C, strain dcg1, active compounds read low): 0.952
- normalized growth [6]: 0.909
- normalized growth (S. cerevisiae deletion strains, locus YJL134W, strain LCB3, active compounds read low): 0.977
- normalized growth (S. cerevisiae deletion strains, locus YJL168C, strain set2, active compounds read low): 0.968
- normalized growth (S. cerevisiae deletion strains, locus YJL187C, strain SWE1 (second series), active compounds read low): 0.944
- normalized growth (S. cerevisiae deletion strains, locus YJR043C, strain POL32, active compounds read low): 0.926
- normalized growth [7]: 0.974
- normalized growth (S. cerevisiae deletion strains, locus YKL009W, strain mrt4, active compounds read low): 0.944
- normalized growth (S. cerevisiae deletion strains, locus YKL068W, active compounds read low): 0.995
- normalized growth (S. cerevisiae deletion strains, locus YKL085W, strain MDH1 (second series), active compounds read low): 0.982
- normalized growth (S. cerevisiae deletion strains, locus YKL085W, strain MDH1, active compounds read low): 0.982
- normalized growth (S. cerevisiae deletion strains, locus YKL190W, strain CNB1, active compounds read low): 0.988
- normalized growth (S. cerevisiae deletion strains, locus YKR001C, strain vps1, active compounds read low): 0.638 (active)
- normalized growth (S. cerevisiae deletion strains, locus YLR039C, strain RIC1, active compounds read low): 0.722
- normalized growth (S. cerevisiae deletion strains, locus YLR058C, strain SHM2, active compounds read low): 0.966
- normalized growth (S. cerevisiae deletion strains, locus YLR102C, strain apc9, active compounds read low): 0.979
- normalized growth (S. cerevisiae deletion strains, locus YLR262C, strain YPT6, active compounds read low): 0.827
- normalized growth (S. cerevisiae deletion strains, locus YLR268W, strain sec22, active compounds read low): 0.906
- normalized growth (S. cerevisiae deletion strains, locus YLR330W, strain CHS5, active compounds read low): 0.983
- normalized growth (S. cerevisiae deletion strains, locus YLR342W, strain FKS1 (second series), active compounds read low): 0.882
- normalized growth (S. cerevisiae deletion strains, locus YLR371W, strain rom2, active compounds read low): 0.979
- normalized growth (S. cerevisiae deletion strains, locus YLR418C, strain cdc73, active compounds read low): 0.9
- normalized growth (S. cerevisiae deletion strains, locus YML016C, strain PPZ1, active compounds read low): 0.975
- normalized growth (S. cerevisiae deletion strains, locus YML032C, strain rad52, active compounds read low): 0.891 (active)
- normalized growth (S. cerevisiae deletion strains, locus YML124C, strain tub3, active compounds read low): 0.964
- normalized growth (S. cerevisiae deletion strains, locus YMR078C, strain ctf18, active compounds read low): 0.966
- normalized growth (S. cerevisiae deletion strains, locus YMR223W, strain ubp8, active compounds read low): 0.921
- normalized growth [8]: 0.957
- normalized growth [9]: 0.901
- normalized growth (S. cerevisiae deletion strains, locus YNL067W, strain RPL9B, active compounds read low): 0.961
- normalized growth [10]: 0.972
- normalized growth [11]: 0.986
- normalized growth (S. cerevisiae deletion strains, locus YNL233W, strain BNI4, active compounds read low): 0.943
- normalized growth (S. cerevisiae deletion strains, locus YNL250W, strain rad50, active compounds read low): 0.977
- normalized growth (S. cerevisiae deletion strains, locus YNL271C, strain bni1, active compounds read low): 0.985
- normalized growth (S. cerevisiae deletion strains, locus YNL298W, strain CLA4, active compounds read low): 0.958
- normalized growth (S. cerevisiae deletion strains, locus YNL307C, strain MCK1, active compounds read low): 0.941
- normalized growth [12]: 0.989
- normalized growth (S. cerevisiae deletion strains, locus YNR052C, strain pop2, active compounds read low): 0.852 (active)
- normalized growth (S. cerevisiae deletion strains, locus YOL006C, strain TOP1, active compounds read low): 0.921
- normalized growth (S. cerevisiae deletion strains, locus YOL012C, strain htz1): 0.749
- normalized growth (S. cerevisiae deletion strains, locus YOL147C, strain pex11, active compounds read low): 0.958
- normalized growth (S. cerevisiae deletion strains, locus YOR061W, strain CKA2, active compounds read low): 0.963
- normalized growth (S. cerevisiae deletion strains, locus YOR069W, strain VPS5, active compounds read low): 0.988
- normalized growth (S. cerevisiae deletion strains, locus YOR136W, strain idh2, active compounds read low): 0.967
- normalized growth (S. cerevisiae deletion strains, locus YOR144C, strain elg1, active compounds read low): 0.971
- normalized growth (S. cerevisiae deletion strains, locus YOR184W, strain ser1, active compounds read low): 0.88
- normalized growth (S. cerevisiae deletion strains, locus YOR316C, strain cot1, active compounds read low): 0.972
- normalized growth [13]: 0.95
- normalized growth [14]: 0.962
- normalized growth (S. cerevisiae deletion strains, locus YPR119W, strain clb2, active compounds read low): 0.971
- normalized growth (S. cerevisiae deletion strains, locus YPR141C, strain kar3, active compounds read low): 0.985
- normalized growth (S. cerevisiae deletion strains, locus YPR163C, strain tif3, active compounds read low): 0.98
- normalized growth (S. cerevisiae deletion strains, locus YPR167C, strain met16, active compounds read low): 0.974
- normalized growth (S. cerevisiae deletion strains, strain wtn01, active compounds read low): 0.932
- normalized growth (S. cerevisiae strains, strain wild type, active compounds read low): 0.954

SMILES: Nc1nc2ccc(OC(F)(F)F)cc2s1
- normalized growth [1]: 0.937
- normalized growth [15]: 0.985
- normalized growth [16]: 0.979
- normalized growth [2]: 0.954
- normalized growth [17]: 0.943
- normalized growth [18]: 0.979
- normalized growth [5]: 1.02
- normalized growth [19]: 1.02
- normalized growth [6]: 0.961
- normalized growth [20]: 0.956
- normalized growth [7]: 0.918
- normalized growth [21]: 0.94
- normalized growth [8]: 0.988
- normalized growth [9]: 0.856 (active)
- normalized growth [22]: 0.975
- normalized growth [23]: 0.944
- normalized growth [24]: 0.988
- normalized growth [25]: 0.979
- normalized growth [26]: 0.938
- normalized growth [27]: 0.999
- normalized growth [13]: 0.829 (active)
- normalized growth [28]: 1.02

SMILES: OCc1ccc(-c2nn(Cc3ccccc3)c3ccccc23)o1
- normalized growth [1]: 0.925
- normalized growth [15]: 1.06
- normalized growth [16]: 1
- normalized growth [2]: 1.02
- normalized growth [17]: 1.01
- normalized growth [18]: 0.988
- normalized growth [3]: 0.986
- normalized growth [4]: 0.841 (active)
- normalized growth [8]: 0.991
- normalized growth [22]: 0.977
- normalized growth [24]: 0.972
- normalized growth [25]: 0.981
- normalized growth [26]: 0.95
- normalized growth [14]: 1.02

SMILES: CN(C)CCCOc1nn(Cc2ccccc2)c2ccccc12
- normalized growth [5]: 0.972
- normalized growth [19]: 0.968
- normalized growth [6]: 0.979
- normalized growth [20]: 0.954
- normalized growth [21]: 0.956
- normalized growth [23]: 0.922
- normalized growth [27]: 0.967
- normalized growth [28]: 0.991

SMILES: O=C(O)c1nn(Cc2ccc(Cl)cc2Cl)c2ccccc12
- normalized growth [1]: 1
- normalized growth [15]: 1.05
- normalized growth [16]: 0.99
- normalized growth [2]: 1.02
- normalized growth [17]: 0.972
- normalized growth [18]: 0.956
- normalized growth [4]: 1.03
- normalized growth [7]: 1.02
- normalized growth [8]: 1
- normalized growth [10]: 0.969
- normalized growth [11]: 1.02
- normalized growth [22]: 0.935
- normalized growth [24]: 0.964
- normalized growth [25]: 0.996
- normalized growth [12]: 0.998
- normalized growth [26]: 0.994
